Compound activity from PubChem BioAssay.
Pf apPOL block = Pf-apPOL inhibitors, biochemical, fluorescence | Plasmodium falciparum apicoplast DNA polymerase (apPOL) | Recombinant Pf-apPOL, molecular beacon fluorescence, 1.5 h | inhibition, % at 10 µM | actives 0.25% (n = 210,000) | AID 1794808, 2022
mHTT CaM bind = mutant huntingtin-calmodulin interaction inhibitors – biochemical, AlphaScreen, primary screen. actives 3.6% (n = 190,000). inhibition, % at 15 µM. AlphaScreen His-mHTT/GST-CaM binding, luminescence
Each line names hits and unclear results; the compound was inactive in the other large screens. Only a selection was taken, and hits are over-represented in it overall. Cut-off read from the data, not from the text of the source: active = inhibition above about 50%; inactive = the rest.

C=CCN(C(=O)c1ccc(N2CC3CC(C2)c2cccc(=O)n2C3)c(N)c1)c1ccccc1 (centres undefined)	none
CC(=O)Nc1ccc(N=Cc2ccc([N+](=O)[O-])cc2)cc1	none
N#CC1=C(N)Oc2n[nH]c(-c3cccc([N+](=O)[O-])c3)c2C1c1ccc(O)cc1 (centres undefined)	none
Cc1ccc2[nH]cc(CCN3CC(C(=O)Nc4ccc5c(c4)OCO5)CC3=O)c2c1 (centres undefined)	none
NC(=O)CSc1nc2[nH]c(=O)cc(O)c2s1	none (no result: Pf apPOL block)
N#Cc1ccc(Oc2ccc(C(=O)Nc3ccccc3)cc2)cc1	Pf apPOL block 68
O=C(NCc1csc(C2CCN(C(=O)c3cc(F)ccc3Cl)CC2)n1)C1CCC1	none
COc1c(Cl)cc(Cl)cc1C1C(C#N)=C(N)Oc2n[nH]c(-c3cccs3)c21 (centres undefined)	mHTT CaM bind 74.0
CCCCNC(=O)C1CCCN(c2ccc(N3CCOCC3)nn2)C1 (centres undefined)	none
COC1CCCCC1Nc1ccc2c(c1)CCC2 (centres undefined)	mHTT CaM bind 52 (no result: Pf apPOL block)
Cc1ccccc1Cn1cc(SCC(=O)NCc2ccco2)c2ccccc21	mHTT CaM bind 86
Cc1nc(NCCNS(=O)(=O)Cc2ccccc2)cc(-n2cccn2)n1	none
Cn1cc(CN2CCC(C(=O)NCCN3CCCCC3)CC2)c2cc(Cl)ccc21	none
Cc1ccc2c(c1)/C(=C/c1ccc3c(c1)OCO3)c1cccnc1-2	mHTT CaM bind 52.2
CC1CCN(C(=O)C2CC(=O)N(CCc3c[nH]c4ccc(F)cc34)C2)CC1 (centres undefined)	none
Cc1ccc([N+](=O)[O-])cc1NC(=O)c1cccc(C(=O)Nc2cc([N+](=O)[O-])ccc2C)n1	Pf apPOL block 66.9
Cn1c2c(c(=O)n(C)c1=O)C(c1cccc(Br)c1)C1=C(N2)c2ccccc2C1=O (centres undefined)	none
Cc1nc2c(C(=O)NCc3ccccc3)cnn2c(C)c1Cc1ccccc1F	none
Oc1ccc(Cl)cc1C1=NNC(c2cccs2)C1 (centres undefined)	mHTT CaM bind 52
O=C(Nc1ccc2c(c1)CN(C(=O)C1CC1)CC2)NC1CC1	none
CSC[C@H]1CN(CCc2ccccc2)C(=O)[C@@H]1CC(=O)Nc1ccc(Br)cc1	mHTT CaM bind 63.0
CC(=O)Nc1ccc2c(c1)CCC2	none (no result: mHTT CaM bind)
Cc1ccc(COC[C@H](CC(C)C)N2CCN(C(=O)c3cccc(C(F)(F)F)c3)CCC2=O)cc1	mHTT CaM bind 91
O=C(Cn1cnc(-c2cccs2)cc1=O)NCc1nc2ccccc2[nH]1	none
CCC(C)NC(=O)c1cnn2c(C)c(Cc3cccc(Br)c3)c(C)nc12 (centres undefined)	mHTT CaM bind 74.0
CCOc1ccc(C(=O)N2CCCN(c3ncccc3-c3nc(CC)no3)CC2)cc1	none
CC(=O)N1CCc2ccc(C(=O)N3CCCCC3)cc21	none
C(#Cc1ccccc1)CN1CCN(CC#Cc2ccccc2)CC1	none
O=C(CN1CCC(Cn2cnc3ccccc32)CC1)Nc1cccc(F)c1	none
Cc1nc2sccn2c1-c1csc(Nc2ccccn2)n1	none
Cc1sc2ccn(Cc3ccc(F)cc3)c(=O)c2c1C(=O)N1CCCC(C)C1 (centres undefined)	mHTT CaM bind 66
CC(C)c1cc(C2CCCN2C(=O)CCc2ccccc2)no1 (centres undefined)	none
C=CCOc1ccc(C(O)=C2C(=O)C(=O)N(CCCn3ccnc3)C2c2ccc(C)cc2)cc1 (centres undefined)	none
COc1ccc(C(=O)Nc2ccc(I)cc2)c(OC)c1	none
CCCNC(=O)C1CCN(c2nc3ccsc3c(=O)n2-c2ccc(C)cc2)CC1	none
CCS(=O)(=O)CCSc1nc(C)cc(C)n1	Pf apPOL block 51.3
COc1cccc(-c2cn3ccn(-c4ccc(F)c(F)c4)c(=O)c3n2)c1	none
Cc1ccc(O)c(-n2c(=O)c3cc4c(=O)n(-c5cc(C)ccc5O)c(=O)c4cc3c2=O)c1	none
COc1ccc(S(=O)(=O)Nc2ccc3c(c2)OCO3)cc1Br	none (no result: Pf apPOL block)
COc1cc(C=Nc2c(-c3ccc(O)c(OC)c3)nc3ccccn23)ccc1O	mHTT CaM bind 60.0
Cc1nc2c(C(=O)NC3CCCCC3C)cnn2c(C)c1Cc1ccccc1 (centres undefined)	none
CNC(=S)NN=C1CCCCC1	none (no result: mHTT CaM bind)
CC1CCCC(Nc2ccc(N3C(=O)C4C5C=CC(C5)C4C3=O)cc2[N+](=O)[O-])C1C (centres undefined)	mHTT CaM bind 55
CSc1ccc(-c2nnc(NC(=O)c3sc4ccccc4c3Cl)o2)cc1	none
C[C@@H](c1ccccc1)N1C[C@H](COCc2ccccc2)Oc2cc(N3CC[C@H](O)C3)ccc2S1(=O)=O	none
CCOc1ccccc1C1CC(c2ccc(Cl)c(Cl)c2)Nc2nc(N)nn21 (centres undefined)	mHTT CaM bind 100
COc1ccc(C(=O)N2CCc3c(c(C(=O)NCc4ccc(Cl)cc4)nn3C)C2)cc1	mHTT CaM bind 80.2
O=c1nc2ccccn2c2ccc([N+](=O)[O-])cc12	none (no result: Pf apPOL block)
COc1ccc(C2=NN(CN3C(=O)C(=O)c4ccccc43)C(c3cccc([N+](=O)[O-])c3)C2)cc1 (centres undefined)	mHTT CaM bind 96
